# PubChem BioAssay
# Several values for one entry are separate records, joined by “and”; a condition that tells them apart may be missing. Equal entries are not always repeated. Activity calls are given as the source filed them. Unless noted, no rule for the calls is given here.
# What was measured:
# [1] = Wnt pathway potentiators raising nuclear beta-catenin – imaging, WNT3A-conditioned medium, mouse C2C12, NPC library, primary screen (AID 1117326; in the data active = nuclear beta-catenin stimulation mostly above about 4.2%, no sharp cut-off; inactive = mostly below about 10%); settings: stronger effect = higher value
# [2] = stimulators of insulin release from INS-1E, primary screen, cell-based, 5 mM glucose, NPC library (AID 1117329;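 active = compound raises insulin release from rat beta cells at 5 mM glucose, no numeric limit stated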); settings: rat INS-1E insulin secretion, at 10 µM, stronger effect = higher value
# [3] = growth inhibition of GSK3B-pretreated HCT116 cells – cell-based, CellTiter-Glo, 0.2 to 20 µM (AID 1117336;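 active = compounds lowering colon cancer cell viability after pretreatment blocking the GSK3B kinase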); settings: HCT116 viability after GSK3B inhibitor, at 20 µM, stronger effect = higher value
# [4] = inhibition of endothelial tube formation, primary screen, imaging, VEGF stimulated, CD31 staining, tube area, NPC library (AID 1117340;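 active = compound that reduces growth-factor-driven endothelial tube area in a mixed cell culture, no cutoff stated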); settings: VEGF-stimulated ADSC/ECFC co-culture, at 10 µM, stronger effect = higher value
# [5] = GLP1 release stimulators, primary, NCI-H716, NPC library (AID 1117341;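 active = compound raises GLP1 secretion from the human gut endocrine cells, with no numeric limit stated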); settings: NCI-H716 cells, at 10 µM, stronger effect = higher value
# [6] = HCT116 colon cancer cell growth inhibition, primary screen, CellTiter-Glo luminescence, NPC library (AID 1117342;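 active = compounds that lower survival of HCT116 colon cancer cells in the luminescence readout, no numeric limit stated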); settings: at 20 µM (top of the series)
# [7] = reduced SW480 viability measured with CellTiter-Glo, NPC library, primary (AID 1117343;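 active = compounds that lower viability of the colon cancer cells in the luminescence readout, with no numeric limit stated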); settings: CellTiter-Glo luminescence; at 20 µM (top of the series)
# [8] = NPC library primary testing for decreased DLD-1 cell viability via CellTiter-Glo (AID 1117346;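 active = compounds that lower survival of DLD-1 colon cancer cells in the luminescence readout, no cutoff given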); settings: DLD-1 viability, CellTiter-Glo luminescence; at 20 µM (top of the series)
# [9] = viability loss with induced miR-34 in A549 – imaging, A549 dox-inducible miR-34, nuclei and caspase counts, primary screen (AID 1347080;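 active = compounds whose cell count with miR-34 switched on is under 0.7 times the count with it off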); settings: A549 miR-34 inducible, Hoechst nuclei count, 48 h
# [10] = galactose survival enhancers in mitochondrial complex I cybrids – cell-based, galactose medium, ATP luminescence, primary screen (AID 1645843;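 active = z-score of at least 1.8 in each of two replicates, scored against plate mean and spread of sample wells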;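 also: positive z means more ATP and so rescue of galactose-driven cybrid death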); settings: complex I mutant cybrid cells, 72 h, stronger effect = higher value
# [11] = compounds altering circadian rhythm period length – cell-based, LOPAC library, luminescence reporter (AID 2774); settings: circadian reporter cells, at 7 µM, actives lie on both sides;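 also: values are relative to mean of DMSO wells on each plate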
# [12] = compounds altering viability of human ES cells (AID 493140); settings: human embryonic stem cell survival screen; stronger effect = higher value;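 also: cells exposed to compounds for four days before counting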
# [13] = P. berghei load reduction in hepatocytes – cell-based, HepG2, luciferase luminescence, HepG2 viability, primary screen (AID 624349; in the data active = parasite load remaining mostly below about 12%, no sharp cut-off; inactive = mostly above about 10%;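 also: 100% = mean of DMSO negative control wells on the same plate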); settings: P. berghei liver stage in HepG2, luciferase luminescence, concentration not given here; parasite load remaining: stronger effect = lower value; viability: measured here: HepG2 viability without parasites
# [14] = system: Hepatitis C virus NS3 helicase; assay: blockers of NS3h binding to ssDNA – biochemical, fluorescence polarization, LOPAC1280 library, primary screen (AID 687035; in the data active = inhibition above about 37%); settings: Purified HCV NS3 helicase, Cy5-dT15 ssDNA binding fluorescence polarization; stronger effect = higher value; concentration not given here
# [15] = compounds altering Cy5-DNA-NS3h complex signal – biochemical, LOPAC1280, artefact control for HCV NS3 helicase inhibitor project (AID 687037); settings: Cy5-DNA-NS3h complex fluorescence interference counterscreen
# [16] = system: Aerobactin synthetase IucA (Klebsiella pneumoniae, hypervirulent); assay: biochemical IucA inhibition screen of LOPAC library by absorbance (AID 1346212); settings: IucA enzyme assay, absorbance (OD) readout; stronger effect = lower value;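 tested at 8 µM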;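 also: 100% = no compound wells and 0% = no enzyme wells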
# [17] = MELAS cybrid and Rieske KO viability enhancers – cell-based, MELAS cybrids, Rieske KO mouse fibroblasts, CellTiter-Glo, primary screen (AID 1508586;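 active = mean z-score across replicates of 1.96 or higher in either the MELAS or the Rieske mutant cell line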;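 also: z relative to plate mean and SD of compound and empty wells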); settings: low glucose
# [18] = target: NAD(+) hydrolase SARM1 (Homo sapiens) (UniProt Q6SZW1); assay: blocking NAD cleavage by SARM1 SAM-TIR – cell lysate, NAD-Glo luminescence (AID 1508614;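 active = compound whose remaining NAD level is above about 45 nM, limit read from the data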;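 also: higher remaining NAD means stronger inhibition of SARM1 NADase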); settings: SAM-TIR HEK293T lysate NADase, at 1 µM, stronger effect = higher value
# Chain of NAD(+) hydrolase SARM1 (Homo sapiens) (Q6SZW1 whole entry, looked up): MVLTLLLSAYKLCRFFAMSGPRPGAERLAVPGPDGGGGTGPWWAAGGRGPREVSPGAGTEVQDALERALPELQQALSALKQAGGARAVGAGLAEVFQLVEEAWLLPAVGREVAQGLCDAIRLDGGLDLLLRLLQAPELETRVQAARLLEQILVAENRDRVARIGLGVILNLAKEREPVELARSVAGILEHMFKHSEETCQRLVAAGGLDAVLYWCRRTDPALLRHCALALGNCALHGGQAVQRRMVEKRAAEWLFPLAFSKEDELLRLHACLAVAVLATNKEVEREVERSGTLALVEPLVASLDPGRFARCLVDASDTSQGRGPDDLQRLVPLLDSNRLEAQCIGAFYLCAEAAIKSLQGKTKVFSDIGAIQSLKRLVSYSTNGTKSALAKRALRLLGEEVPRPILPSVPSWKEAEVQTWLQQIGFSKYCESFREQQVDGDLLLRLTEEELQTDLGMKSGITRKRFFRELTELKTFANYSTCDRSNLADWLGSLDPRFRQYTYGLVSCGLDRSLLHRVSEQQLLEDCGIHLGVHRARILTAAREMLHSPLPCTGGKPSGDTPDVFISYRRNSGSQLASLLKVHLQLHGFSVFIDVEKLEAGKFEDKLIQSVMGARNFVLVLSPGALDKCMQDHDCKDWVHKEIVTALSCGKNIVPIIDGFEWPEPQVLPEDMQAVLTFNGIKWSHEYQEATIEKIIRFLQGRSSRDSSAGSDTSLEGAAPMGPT
# [19] = EMT-state selective cytotoxicity in co-culture – imaging, PC-3E GFP, TEM4-18 mCherry, primary screen (AID 1345086;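 active = compounds killing one labelled cell type while sparing the other, by normalised counts and ratio limits, not self-fluorescent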;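 also: cells exposed to compound for 72 h before imaging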;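 as to red/green cell ratio (normalised): normalised mesenchymal count divided by normalised epithelial count so high means epithelial killing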); settings: PC-3E GFP / TEM4-18 mCherry co-culture, imaging cell counts, at 1 µM
# [20] = stronger effect = lower value, cell number ratio, induced over uninduced
# [21] = measured here: relative caspase fold change +Dox/-Dox
# [22] = measured here: total cells with miR-34 induction, stronger effect = lower value
# [23] = measured here: total cells without miR-34 induction
# [24] = MELAS cybrid survival, CellTiter-Glo 48 h, stronger effect = higher value
# [25] = Rieske KO mouse fibroblast survival, CellTiter-Glo 72 h
smiles,measurement,setting,value
CC(C)(C)OC(=O)c1ncn2c1[C@@H]1CCCN1C(=O)c1c(Br)cccc1-2,nuclear beta-catenin stimulation,[1]; at 10 µM,4% (inactive)
same,nuclear beta-catenin stimulation,"[1]; stimulation, at 2 µM",2.4%
same,insulin secretion stimulation,[2],-0.65% (inactive)
same,viability decrease,[3],13.7% (inactive)
same,tube area decrease,[4],2% (inactive)
same,GLP1 secretion stimulation,[5],-0.4% (inactive)
same,inhibition of viability,[6],26.5% (inactive)
same,viability decrease (inhibition),[7],-7.5% (inactive)
same,viability decrease (inhibition),[8],7.7% (inactive)
same,fold change,[9]; [20],0.898 (inactive)
same,fold change,[9]; [21],1.56
same,cell count,[9]; [22],6920
same,cell count,[9]; [23],7710
same,z-score,[10],-0.115 (inactive)
NCC1(CC(=O)O)CCCCC1,period change,[11],-0.07 h (inactive)
same,survival,[12],2.25 (inactive)
same,parasite load remaining,[13],131% (inactive) and 58.8% (inactive)
same,viability,[13],103% and 169%
same,inhibition,[14],-6% (inactive)
same,fluorescence ratio (interference),[15],1 (inactive)
same,nuclear beta-catenin stimulation,[1]; at 10 µM,1% (inactive)
same,nuclear beta-catenin stimulation,"[1]; stimulation, at 2 µM",2.1%
same,insulin secretion stimulation,[2],-1.1% (inactive)
same,viability decrease,[3],-8.75% (inactive)
same,tube area decrease,[4],20.1% (inactive)
same,GLP1 secretion stimulation,[5],-1.7% (inactive)
same,inhibition of viability,[6],-3.4% (inactive)
same,viability decrease (inhibition),[7],-3.2% (inactive)
same,viability decrease (inhibition),[8],-8.35% (inactive)
same,remaining activity,[16],98.6% (inactive)
same,z-score,[17]; [24],0.467 (inactive) and -0.335 (inactive)
same,z-score,[17]; [25],-0.399 and 0.119
same,remaining NAD,[18],10 nM (inactive)
same,z-score,[10],0.26 (inactive) and 0.88 (inactive)
Cc1ncsc1CCCl,inhibition,[14],-2% (inactive)
same,fluorescence ratio (interference),[15],1 (inactive)
same,nuclear beta-catenin stimulation,[1]; at 10 µM,1% (inactive)
same,nuclear beta-catenin stimulation,"[1]; stimulation, at 2 µM",2.4%
same,insulin secretion stimulation,[2],-0.8% (inactive)
same,viability decrease,[3],-208% (inactive)
same,tube area decrease,[4],-22% (inactive)
same,GLP1 secretion stimulation,[5],-0.4% (inactive)
same,inhibition of viability,[6],-3.1% (inactive)
same,viability decrease (inhibition),[7],43.8% (inactive)
same,viability decrease (inhibition),[8],72.4% (active)
same,fold change,[9]; stronger effect = lower value,0.959 (inactive) and 0.961 (inactive)
same,fold change,[9]; [21],0.758 and 0.938
same,cell count,[9]; [22],9720 and 8120
same,cell count,[9]; [23],10100 and 8450
same,z-score,[10],0.7 (inactive) and 0.075 (inactive)
Clc1cccc(SC2CCNCC2)n1,nuclear beta-catenin stimulation,[1]; at 10 µM,1% (inactive)
same,nuclear beta-catenin stimulation,"[1]; stimulation, at 2 µM",2%
same,insulin secretion stimulation,[2],4.8% (inactive)
same,viability decrease,[3],-32% (inactive)
same,tube area decrease,[4],5.5% (inactive)
same,GLP1 secretion stimulation,[5],0.9% (inactive)
same,inhibition of viability,[6],11.5% (inactive)
same,viability decrease (inhibition),[7],17.2% (inactive)
same,viability decrease (inhibition),[8],-11.3% (inactive)
same,fold change,[9]; [20],1.01 (inactive)
same,fold change,[9]; [21],0.88
same,cell count,[9]; [22],8450
same,cell count,[9]; [23],8400
same,z-score,[10],-0.34 (inactive)
C=CCN1C[C@H](C)N([C@H](c2ccc(C(=O)N(CC)CC)cc2)c2cccc(OC)c2)C[C@H]1C,nuclear beta-catenin stimulation,[1]; at 10 µM,1.7% (inactive)
same,nuclear beta-catenin stimulation,"[1]; stimulation, at 2 µM",-0.7%
same,insulin secretion stimulation,[2],-1.1% (inactive)
same,viability decrease,[3],4.6% (inactive)
same,tube area decrease,[4],3.8% (inactive)
same,GLP1 secretion stimulation,[5],5.2% (inactive)
same,inhibition of viability,[6],35% (inactive)
same,viability decrease (inhibition),[7],6% (inactive)
same,viability decrease (inhibition),[8],23.5% (inactive)
same,remaining activity,[16],109% (inactive)
same,fold change,[9]; [20],0.944 (inactive)
same,fold change,[9]; [21],1.05
same,cell count,[9]; [22],8480
same,cell count,[9]; [23],8990
same,z-score,[10],0.105 (inactive)
C[C@]12CC[C@H](O)CC1=CC[C@@H]1[C@@H]2CC[C@]2(C)C(=O)CC[C@@H]12,period change,[11],-0.175 h (inactive)
same,parasite load remaining,[13],67.8% (inactive) and 14.9% (inactive)
same,viability,[13],72.6% and 126%
same,nuclear beta-catenin stimulation,[1]; at 10 µM,3.7% (inactive)
same,nuclear beta-catenin stimulation,"[1]; stimulation, at 2 µM",1.2%
same,insulin secretion stimulation,[2],-3% (inactive)
same,viability decrease,[3],3.8% (inactive)
same,tube area decrease,[4],8% (inactive)
same,GLP1 secretion stimulation,[5],1.9% (inactive)
same,inhibition of viability,[6],-21.8% (inactive)
same,viability decrease (inhibition),[7],113% (active)
same,viability decrease (inhibition),[8],8.95% (inactive)
same,fold change,[9]; stronger effect = lower value,0.917 (inactive)
same,fold change,[9]; [21],1.38
same,cell count,[9]; [22],8820
same,cell count,[9]; [23],9620
same,z-score,[17]; [24],0.542 (inactive)
same,z-score,[17]; [25],-0.656
same,remaining NAD,[18],10 nM (inactive)
same,z-score,[10],-0.16 (inactive)
Cc1ccc(S(=O)(=O)N[C@@H](CCCCN)C(=O)CCl)cc1,period change,[11],0 h (inactive)
same,inhibition,[14],-3% (inactive)
same,fluorescence ratio (interference),[15],1 (inactive)
same,nuclear beta-catenin stimulation,[1]; at 10 µM,2.3% (inactive)
same,nuclear beta-catenin stimulation,"[1]; stimulation, at 2 µM",0%
same,insulin secretion stimulation,[2],0.9% (inactive)
same,viability decrease,[3],-9.5% (inactive)
same,tube area decrease,[4],13% (inactive)
same,GLP1 secretion stimulation,[5],-1.9% (inactive)
same,inhibition of viability,[6],-8.6% (inactive)
same,viability decrease (inhibition),[7],12.5% (inactive)
same,viability decrease (inhibition),[8],-7% (inactive)
same,remaining activity,[16],114% (inactive)
same,fold change,[9]; stronger effect = lower value,0.989 (inactive) and 0.965 (inactive)
same,fold change,[9]; [21],1.42 and 1.58
same,cell count,[9]; [22],9040 and 5750
same,cell count,[9]; [23],9130 and 5960
same,z-score,[10],-0.59 (inactive)
c1ccc(C2CC2)c(OCC2=NCCN2)c1,period change,[11],-0.34 h (inactive)
same,parasite load remaining,[13],45.2% (inactive)
same,viability,[13],96.5%
same,inhibition,[14],-4% (inactive)
same,fluorescence ratio (interference),[15],1 (inactive)
same,nuclear beta-catenin stimulation,[1]; at 10 µM,1.3% (inactive)
same,nuclear beta-catenin stimulation,"[1]; stimulation, at 2 µM",0.6%
same,insulin secretion stimulation,[2],-0.5% (inactive)
same,viability decrease,[3],-54.5% (inactive)
same,tube area decrease,[4],-3.7% (inactive)
same,GLP1 secretion stimulation,[5],10.4% (inactive)
same,inhibition of viability,[6],5.23% (inactive)
same,viability decrease (inhibition),[7],7% (inactive)
same,viability decrease (inhibition),[8],-2.1% (inactive)
same,remaining activity,[16],98% (inactive)
same,z-score,[17]; [24],-0.68 (inactive)
same,z-score,[17]; [25],-0.25
same,z-score,[10],-0.075 (inactive) and 0.06 (inactive) and 0.195 (inactive)
COP(=O)(OC)C(O)C(Cl)(Cl)Cl (stereo not given),survival,[12],17.5 (inactive)
same,parasite load remaining,[13],19.7% (inactive) and 127% (inactive)
same,viability,[13],48.9% and 90.6%
same,nuclear beta-catenin stimulation,[1]; at 10 µM,-1.9% (inactive)
same,nuclear beta-catenin stimulation,"[1]; stimulation, at 2 µM",0.4%
same,insulin secretion stimulation,[2],0.2% (inactive)
same,viability decrease,[3],2.4% (inactive)
same,tube area decrease,[4],5.8% (inactive)
same,GLP1 secretion stimulation,[5],-3.2% (inactive)
same,inhibition of viability,[6],-44.1% (inactive)
same,viability decrease (inhibition),[7],1.6% (inactive)
same,viability decrease (inhibition),[8],-13.3% (inactive)
same,red/green cell ratio (normalised),[19]; actives lie on both sides,0.95 (inactive)
same,normalised cell number,[19]; measured here: epithelial PC-3E GFP cell survival,0.96
same,normalised cell number,[19]; measured here: mesenchymal TEM4-18 mCherry cell survival,0.91
same,fold change,[9]; stronger effect = lower value,0.918 (inactive)
same,fold change,[9]; [21],1.24
same,cell count,[9]; [22],8320
same,cell count,[9]; [23],9070
same,remaining NAD,[18],10 nM (inactive)
Cc1cccc(C)c1NC(=O)CN1CCCC1=O,inhibition,[14],-5% (inactive)
same,fluorescence ratio (interference),[15],1 (inactive)
same,nuclear beta-catenin stimulation,[1]; at 10 µM,-1.9% (inactive)
same,nuclear beta-catenin stimulation,"[1]; stimulation, at 2 µM",0.9%
same,insulin secretion stimulation,[2],1.6% (inactive)
same,viability decrease,[3],0.1% (inactive)
same,tube area decrease,[4],-2.5% (inactive)
same,GLP1 secretion stimulation,[5],-2.4% (inactive)
same,inhibition of viability,[6],0.2% (inactive)
same,viability decrease (inhibition),[7],0.5% (inactive)
same,viability decrease (inhibition),[8],-10.5% (inactive)
same,remaining activity,[16],106% (inactive)
same,fold change,[9]; stronger effect = lower value,0.975 (inactive) and 0.928 (inactive)
same,fold change,[9]; [21],1.2 and 0.724
same,cell count,[9]; [22],10700 and 8710
same,cell count,[9]; [23],11000 and 9380
same,z-score,[17]; [24],-0.209 (inactive)
same,z-score,[17]; [25],0.685
same,remaining NAD,[18],10 nM (inactive)
same,z-score,[10],0.43 (inactive)
